Results on 40 compounds are retold here after PubChem BioAssay (NCATS).

Test [1] deals with Guanine nucleotide-binding protein G(i) subunit alpha-1 (Homo sapiens) (UniProt P63096). As to the kind of experiment: qHTS Assay for Inhibitors of RGS12 GoLoco Motif Activity (Green Fluorophore) (AID 879).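 Also: negative values mean loss of peptide binding seen as reduced polarization.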 The method, boiled down:
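A drop in FITC polarization marked displacement of the FITC-tagged RGS12 GoLoco peptide (10 nM) from Gαi1 (50 nM). Compounds were incubated 10 min at room temperature in Tris pH 7.5 buffer containing 150 mM NaCl, 0.1 mM GDP and 0.05% NP40; unlabeled peptide titration served as control.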

Test [2] in a line: Cellular Toxicity (caspase-3) N2a (AID 665).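 Also: compound exposure lasted 16 h at 37 °C before readout.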 In short, it runs like this: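 Caspase-3/7 activation measured as luminescence from Caspase-Glo reagent (1 h, room temperature) after 16 h compound exposure of mouse N2a cells. AC50 values from Hill-equation concentration-response, scaled between DMSO and 10 uM staurosporine.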
The nature of test [3]: Cellular Toxicity (caspase-3) NIH 3T3 (AID 666).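 Also: caspase signal read after 16 h compound exposure.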 In short, it runs like this: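 Caspase-Glo 3/7 luminescence reported caspase activation in 1000 NIH 3T3 cells/well after 16 h compound exposure at 37 C. DMSO set basal and 100 uM tamoxifen set 100% stimulation; concentration-response modeled with the Hill equation for AC50.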
Test [4] is described as follows: Cellular Toxicity (caspase-3) Renal Proximal Tubule (AID 667).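 Also: cells exposed to compound for 16 hours at 37 °C before detection.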 In short, it runs like this:
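AC50 derived by standard Hill fit of concentration-response data, normalized between DMSO basal and 10 uM staurosporine as 100% stimulation. Cells: primary rat kidney proximal tubule, 16 h treatment at 37 °C.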

Test [5] deals with Cytochrome P450 3A4 (Homo sapiens) (UniProt P08684). Put plainly: qHTS Assay for Activators of Cytochrome P450 3A4 (AID 885). Also: nearly all actives have a fitted effect of over 65% in size. In short, it runs like this: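 CYP3A4 activity: Luciferin-PPXE O-dealkylation, 25uM substrate, 200mM KPO4, RT throughout. Read-out is luciferase luminescence; higher values reflect activation.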
Chain of Cytochrome P450 3A4 (Homo sapiens) (P08684 whole entry, looked up): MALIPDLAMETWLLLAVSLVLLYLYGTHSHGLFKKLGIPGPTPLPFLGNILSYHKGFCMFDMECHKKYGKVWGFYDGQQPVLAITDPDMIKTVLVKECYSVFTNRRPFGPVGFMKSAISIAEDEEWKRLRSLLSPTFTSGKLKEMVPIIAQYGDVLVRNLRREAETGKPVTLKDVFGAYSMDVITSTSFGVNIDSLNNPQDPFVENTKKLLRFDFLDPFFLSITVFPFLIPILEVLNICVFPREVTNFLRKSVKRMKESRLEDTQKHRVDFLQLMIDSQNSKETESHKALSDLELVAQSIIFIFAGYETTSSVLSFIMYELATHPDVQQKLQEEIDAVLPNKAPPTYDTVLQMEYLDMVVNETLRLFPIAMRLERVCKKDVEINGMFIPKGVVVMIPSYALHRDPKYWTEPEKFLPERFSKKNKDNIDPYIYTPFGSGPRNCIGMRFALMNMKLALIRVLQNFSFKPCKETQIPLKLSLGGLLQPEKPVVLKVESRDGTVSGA
Test [6] shares this target. Put plainly: qHTS Assay for Inhibitors and Substrates of Cytochrome P450 3A4 (AID 884). Also: nearly all actives have a fitted effect of over 50% in size. Also: potency is read from the fitted curve at half-maximal effect. The method, boiled down:
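Luminescent readout of luciferin produced by CYP3A4 (20 nM) dealkylation of Luciferin-PPXE, 25 uM (its KM). NADPH-driven reaction ran 60 min at RT after 10 min compound preincubation; data scaled to 57 uM ketoconazole as 100% inhibition.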

Test [7] can be described thus: qHTS Assay for Identification of Small Molecule Antagonists for NFkB Signaling Pathway (AID 895; active = well fitted inhibition curve with a large enough effect in the signal ratio, with a control signal flat, not every such curve was filed as active; the % refers to the signal ratio; also: potency is read from the fitted curve at half-maximal effect). The method, boiled down:
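NFkB-bla ME-180 cervical carcinoma cells with beta-lactamase reporter under NFkB response element; compounds added, then TNF alpha at 10 pM final (EC50), 5 h at 37 C. LiveBLAzer substrate 2 h, room temperature; emission 460/530 nm at 405 nm excitation.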

The target in test [8] is Cytochrome P450 2C19 (Homo sapiens) (UniProt P33261). As to the kind of experiment: qHTS Assay for Inhibitors and Substrates of Cytochrome P450 2C19 (AID 899). Also: nearly all actives have a fitted effect of over 60% in size. Also: potency is read from the fitted curve at half-maximal effect. In short, it runs like this: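 In 50mM KPO4, the reaction held 5nM enzyme and KM-level (10uM) Luciferin-H EGE; it ran 60 min at 37C after NADPH regeneration and a 10 min compound preincubation. Luminescence values were scaled to 57uM ketoconazole as complete inhibition.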
Chain of Cytochrome P450 2C19 (Homo sapiens) (P33261 whole entry, looked up): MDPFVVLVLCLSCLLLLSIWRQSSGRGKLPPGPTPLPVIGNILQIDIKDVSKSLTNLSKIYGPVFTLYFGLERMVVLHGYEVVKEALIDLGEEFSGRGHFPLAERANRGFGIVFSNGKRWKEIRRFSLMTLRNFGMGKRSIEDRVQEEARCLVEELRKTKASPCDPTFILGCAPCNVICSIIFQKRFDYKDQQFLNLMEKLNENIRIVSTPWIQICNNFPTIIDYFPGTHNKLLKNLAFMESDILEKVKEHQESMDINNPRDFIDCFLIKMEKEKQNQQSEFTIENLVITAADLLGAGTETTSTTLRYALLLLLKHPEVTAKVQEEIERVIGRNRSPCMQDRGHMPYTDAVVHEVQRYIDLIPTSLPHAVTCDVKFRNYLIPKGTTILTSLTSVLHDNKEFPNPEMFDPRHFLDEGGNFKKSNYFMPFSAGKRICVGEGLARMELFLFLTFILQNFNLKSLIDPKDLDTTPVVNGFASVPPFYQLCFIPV

The target in test [9] is Cytochrome P450 2D6 (Homo sapiens) (UniProt P10635). Put plainly: qHTS Assay for Inhibitors and Substrates of Cytochrome P450 2D6 (AID 891). Also: nearly all actives have a fitted effect of over 60% in size. Also: potency is read from the fitted curve at half-maximal effect. The method, boiled down: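 Luminescent read-out of luciferin formed by 5 nM human CYP2D6 demethylating 30 uM Luciferin-ME EGE (Km level) over 60 min at room temperature after NADPH regeneration addition. Data normalized to full inhibition by 1.43 uM quinidine.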
Chain of Cytochrome P450 2D6 (Homo sapiens) (P10635 whole entry, looked up): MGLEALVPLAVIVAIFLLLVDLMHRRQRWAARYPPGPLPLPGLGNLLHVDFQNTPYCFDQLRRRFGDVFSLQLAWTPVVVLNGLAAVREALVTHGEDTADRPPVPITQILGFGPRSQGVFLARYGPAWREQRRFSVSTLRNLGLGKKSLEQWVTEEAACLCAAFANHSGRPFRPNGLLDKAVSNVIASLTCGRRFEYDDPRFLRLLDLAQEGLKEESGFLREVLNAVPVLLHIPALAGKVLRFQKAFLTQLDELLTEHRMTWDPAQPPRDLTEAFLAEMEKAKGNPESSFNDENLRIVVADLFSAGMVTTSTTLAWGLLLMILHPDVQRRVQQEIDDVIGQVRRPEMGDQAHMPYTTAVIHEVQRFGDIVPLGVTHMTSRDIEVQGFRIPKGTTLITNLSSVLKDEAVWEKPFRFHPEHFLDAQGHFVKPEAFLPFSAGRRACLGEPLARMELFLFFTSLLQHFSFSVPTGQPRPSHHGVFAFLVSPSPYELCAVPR

The target of test [10] is Cytochrome P450 2C9 (Homo sapiens) (UniProt P11712). Put plainly: qHTS Assay for Inhibitors and Substrates of Cytochrome P450 2C9 (AID 883). Also: nearly all actives have a fitted effect of over 60% in size. Also: potency is read from the fitted curve at half-maximal effect. In short, it runs like this:
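CYP2C9 deoxyluciferin hydroxylation, 37C, 60 min with NADPH regeneration; 10nM enzyme, 100uM Luciferin-H (KM). Glo detection reagent stopped reaction; luminescence normalized to sulphaphenazole (57uM) full inhibition.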

Where “and” joins values, the source holds several entries; their conditions need not be identical. Equal entries are not always repeated. Results filed as inconclusive are left out. A structure can be active in one record and inactive in another. Calls of active or inactive are those of the source. Unless noted, calls follow the shape of the dose curve; as a rule, active = well fitted curve in the direction sought with a large enough effect; inconclusive = small, poorly fitted or top-dose-only effect, or another doubt; inactive = no such curve, though single readings can be large; an effect the other way counts as inactive or inconclusive.

Chain of Cytochrome P450 2C9 (Homo sapiens) (P11712 whole entry, looked up): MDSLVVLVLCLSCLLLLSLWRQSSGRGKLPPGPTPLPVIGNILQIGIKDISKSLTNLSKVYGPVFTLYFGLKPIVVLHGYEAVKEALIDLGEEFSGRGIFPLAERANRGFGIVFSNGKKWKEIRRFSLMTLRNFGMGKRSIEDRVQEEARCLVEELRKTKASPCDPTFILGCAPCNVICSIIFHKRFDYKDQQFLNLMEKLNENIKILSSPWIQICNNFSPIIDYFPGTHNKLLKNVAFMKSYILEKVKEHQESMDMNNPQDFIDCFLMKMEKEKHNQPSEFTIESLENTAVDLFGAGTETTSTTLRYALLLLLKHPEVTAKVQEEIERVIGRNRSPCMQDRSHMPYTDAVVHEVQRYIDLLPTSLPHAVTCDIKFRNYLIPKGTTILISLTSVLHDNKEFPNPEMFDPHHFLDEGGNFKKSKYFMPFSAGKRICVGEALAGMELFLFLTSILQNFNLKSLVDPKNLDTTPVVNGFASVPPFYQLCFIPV
Chain of Guanine nucleotide-binding protein G(i) subunit alpha-1 (Homo sapiens) (P63096 whole entry, looked up): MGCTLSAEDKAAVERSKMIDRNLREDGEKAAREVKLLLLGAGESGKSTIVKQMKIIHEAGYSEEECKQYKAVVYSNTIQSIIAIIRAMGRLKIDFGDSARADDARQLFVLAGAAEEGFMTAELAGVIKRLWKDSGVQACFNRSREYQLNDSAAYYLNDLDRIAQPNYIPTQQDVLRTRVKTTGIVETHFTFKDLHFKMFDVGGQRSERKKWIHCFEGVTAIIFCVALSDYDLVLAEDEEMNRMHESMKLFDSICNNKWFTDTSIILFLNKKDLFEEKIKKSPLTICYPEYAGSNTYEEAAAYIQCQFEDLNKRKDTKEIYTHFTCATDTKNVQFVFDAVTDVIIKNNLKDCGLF

As for `CCCN1CCC[C@H](c2cccc(O)c2)C1`, the compound was classed as inactive in [1].

As to `c1cc2ccc3cccc4ccc(c1)c2c34`, the outcome in [2], in [3], in test [4] and in test [5] was inactive.

`CNCCc1ccc(O)c(O)c1`: the compound was called inactive in test [1].

On to `CN(C)NC(=O)CCC(=O)O`, for which the compound was classed as inactive in [2], in test [3] and in test [4]. Besides, in [6], the Potency result is “inactive”.

On to `Cc1cc(O)ccc1Cl`, for which the outcome in [2], in [3] and in test [4] was inactive. The Potency entry in test [6] is “inactive”.

`CN(C)[C@@H]1C(=O)C(C(N)=O)=C(O)[C@@]2(O)C(=O)C3=C(O)c4c(O)cccc4[C@@](C)(O)[C@H]3[C@H](O)[C@@H]12`: the compound was classed as inactive in [2], in test [3] and in [4]. Moreover, the Potency entry in test [6] is “inactive”.

In the case of `c1ccc(CCCN2CCN(CCOC(c3ccccc3)c3ccccc3)CC2)cc1`, the compound was called inactive in test [1].

For `O=C(O)COc1ccccc1`, the compound was classed as inactive in test [2], in [3] and in [4]. Besides, in test [6], the Potency result is “inactive”.

For `Nc1ccc(Cl)cc1N`, the result in test [2], in test [3], in test [4] and in test [5] was inactive.

`CC(=O)[O][Hg][c]1ccccc1`: the compound was classed as inactive in test [2], in test [3] and in test [4].

Regarding `COC(C)(C)CCCC(C)C/C=C/C(C)=C/C(=O)OC(C)C` (stereo unspecified), the result in test [2], in test [3], in [4] and in test [5] was inactive.

For the compound `C1CCC(NC2CCCCC2)CC1`, the compound was classed as inactive in test [2], in test [3] and in [4]. Further, in test [6], the Potency result is “inactive”.

Take `Nc1ccc([N+](=O)[O-])cc1`: the compound was called inactive in [2], in test [3] and in [4]. The Potency entry in [6] was “inactive”.

Turning to `CCCCOC(=O)c1ccccc1C(=O)OCc1ccccc1`, the call in test [2], in test [3], in [4] and in [5] was inactive.

Regarding `O=[N+]([O-])c1cc([N+](=O)[O-])c2ccccc2c1`, the compound was called inactive in test [2], in test [3] and in test [4]. The Potency result in [6] was “inactive”.

Turning to `O=[N+]([O-])c1c2ccccc2cc2ccccc12`, the outcome in test [2], in test [3], in test [4] and in test [5] was inactive.

For the compound `OCCCBr`, the compound was called inactive in test [2], in [3] and in test [4]. Also, the Potency result in test [6] was “inactive”.

With `CCCCC(CC)COC(=O)c1ccccc1C(=O)OCC(CC)CCCC` (stereo unspecified), the compound was called inactive in test [2], in test [3] and in test [4].

Consider `NCCc1c[nH]c2ccccc12`, for which the compound was called inactive in [1]. Besides, the Potency result in test [6] was “inactive”. The Potency in [7] was 12.6 µM (active).

Regarding `CC[C@@H]1C(=O)OC[C@@H]1Cc1cncn1C`, the Potency in [6] was 12.6 µM (active). Also, the compound was classed as inactive in [5].

For `C#CC1(O)CCC2C3CCC4=CC(=O)CCC4(C)C3CCC21C` (stereo unspecified), the Potency result in test [6] was “inactive”.

As for `NCc1cc(=O)[nH]o1`, the call in [1] was inactive. In addition, the Potency result in test [8] is “inactive”.

Regarding `CNCCc1c[nH]c2ccc(O)cc12`, the result in test [1] was inactive. Further, the Potency entry in [6] and in test [7] was “inactive” in each case.

In the case of `CCCCCC[C@H]1C(=O)O[C@H](C)[C@H](NC(=O)c2cccc(NC=O)c2O)C(=O)O[C@@H](C)[C@@H]1OC(=O)CC(C)C`, the compound was called inactive in [5].

Consider `COc1ccc2c(c[n+](C)c3c4cc5c(cc4ccc23)OCO5)c1OC`, for which the call in [1] and in test [5] was inactive. Also, in test [7], the Potency is 11.2 µM (active).

As to `NC(=NCCC[C@H](N)C(=O)O)N[N+](=O)[O-]`, the call in test [1] was inactive. In addition, the Potency result in test [7] is “inactive”.

For the compound `CCCN1CCO[C@@H]2c3cc(O)ccc3OC[C@H]21`, the outcome in test [1] and in test [5] was inactive. In addition, the Potency entry in test [7] and in [8] was “inactive” each time.

With `NCCc1c[nH]c2ccc(O)cc12`, the compound was called inactive in test [1] and in test [5]. Besides, the Potency entry in test [7] was “inactive”.

As for `CC(C)Oc1cccnc1N(C)C1CCN(Cc2ccccc2)CC1`, the call in test [1] and in [5] was inactive. Also, in [9], the Potency is 7.94 µM (active).

Regarding `CN[C@@H]1C[C@@H](c2ccc(Cl)c(Cl)c2)c2ccccc21`, the outcome in [1] was inactive. The Potency in [7] is 8.91 µM (active).

Regarding `Cn1cnc(CCN)c1`, in [1], the result was inactive. Also, the Potency result in test [10], in test [7] and in test [8] was “inactive” throughout.

Turning to `CCn1cc(C(=O)O)c(=O)c2cc3c(cc21)OCO3`, the Potency entry in test [9] was “inactive”.

For `COc1cc2c(cc1OC)[C@@H]1C(=O)c3ccc4c(c3O[C@@H]1CO2)C=CC(C)(C)O4`, in test [5], the compound was classed as inactive. Besides, the Potency was 0.0631 µM (active) in [9] and 5.01 µM (active) in test [8].

With `C[C@@H]1O[C@H](C[N+](C)(C)C)C[C@H]1O`, the outcome in [1] was inactive. In test [7], the Potency entry is “inactive”.

Turning to `CC[C@@]1(O)C(=O)OCc2c1cc1n(c2=O)Cc2cc3ccccc3nc2-1`, the outcome in test [1] and in [5] was inactive. In addition, the Potency result in test [10], in test [9] and in test [8] was “inactive” each time. Besides, the Potency in [6] was 6.31 µM (active) and inactive.

Turning to `COc1ccc(C(=O)c2c(C)n(CCN3CCOCC3)c3cc(I)ccc23)cc1`, the Potency in [6] is 5.01 µM (active). The compound was called inactive in [5].

In the case of `Cc1nccc2c1[nH]c1ccccc12`, the result in test [1] and in test [5] was inactive. Further, the Potency result in [10] and in [8] was “inactive” throughout. For the same compound, in [6], the Potency is 3.98 µM (active).

For `O=C(O)CC[N+](=O)[O-]`, the result in [1] was inactive. Besides, the Potency entry in test [6] and in [7] was “inactive” throughout.

With `O=C1CCCN1CC#CCN1CCCC1`, the result in [1] was inactive. Besides, the Potency result in test [10] was “inactive and 2 µM (active)”; in [9], 7.94 µM (active); in test [8], 0.158 µM (active). Also, the Potency result in test [6] and in test [7] was “inactive” each time.

In the case of `Cc1nc(-c2ccc(-c3ccc(C(=O)N4CCc5cc6c(cc54)C4(CCN(C)CC4)CO6)cc3)c(C)c2)no1`, the result in [1] and in test [5] was inactive. Also, the Potency in [10] was 7.94 µM (active); in test [8] it was 3.98 µM (active).
